# In PubChem BioAssay AID743171 (National Center for Advancing Translational Sciences (NCATS), 2013):
# Values joined by “and” are separate entries in the source; they are usually repeats but may differ in a detail not shown here. Equal entries are not always repeated. Inconclusive results are not listed. A number with no mark means an inactive call. Active and inactive are the calls of the source. Calls come from the whole dose curve; as a rule, active = well fitted inhibition curve with a large enough effect; inconclusive = small, poorly fitted or top-dose-only effect; inactive = flat fitted curve, though single readings scatter.
# Target: 15-hydroxyprostaglandin dehydrogenase [NAD(+)] (Homo sapiens) (UniProt P15428)
# Experiment: Extended Characterization of HPGD Inhibitors: Activity in Primary Assay (HPGD)
# Details: recombinant HPGD, NADH fluorescence, PGE2 substrate; series mostly up to 57.1 µM; activity, negative = inhibition: at the top concentration
# From the text: The central role of HPGD is to inactivate prostaglandins such as prostaglandin E2 (PGE2) or prostaglandin D2 (PGD2). These prostaglandins are involved in a number of processes, including inflammation, differentiation, and cellular signaling, which makes HPGD an important target for pharmacological intervention. Inhibition of 15-PGDH (HPGD) activity was screened by utilizing prostaglandin as an electron donor and NAD+ as an electron acceptor/cofactor. An increase in the fluorescence intensity due to conversion of NAD+ to NADH was used to measure the enzyme activity. All compounds were screened using a qHTS approach, where compounds are assayed using at least seven concentrations to generate concentration-response curves for every compound. Briefly, qHTS uses an inter-plate dilution method where the first plate contains the highest concentration of a set of compounds in DMSO, while subsequent plates contain the same compounds in the same well locations, but at successive lower concentrations. NIH Chemical Genomics Center [NCGC] NIH Molecular Libraries Probe Centers Network [MLPCN] MLPCN Grant: MH084681 Assay Submitter (PI): Structural Genomics Consortium
# Three uL of enzyme (20 nM final concentration) were dispensed to 1536-well Greiner black solid bottom plates. Compounds (23 nL) were transferred via Kalypsys PinTool. The plates were incubated for 15 min at room temperature, and then 1 uL of substrate/cofactor solution (Substrate/cofactor solution: 1 mM NAD+ and 30 uM prostaglandin (Sigma, prostaglandin E2, #P5640)) were added to start the reaction. The plates were immediately transferred to and read 4 times every 30 seconds on a ViewLux High-throughput CCD imager (Perkin-Elmer) using 340 nm excitation and 450 nm emission fluorescence protocol. The fluorescence intensity difference between the last and the first time points, normalized against controls, was used to compute reaction progress.
# 15-hydroxyprostaglandin dehydrogenase [NAD(+)] (Homo sapiens), sequence (P15428 whole entry, looked up): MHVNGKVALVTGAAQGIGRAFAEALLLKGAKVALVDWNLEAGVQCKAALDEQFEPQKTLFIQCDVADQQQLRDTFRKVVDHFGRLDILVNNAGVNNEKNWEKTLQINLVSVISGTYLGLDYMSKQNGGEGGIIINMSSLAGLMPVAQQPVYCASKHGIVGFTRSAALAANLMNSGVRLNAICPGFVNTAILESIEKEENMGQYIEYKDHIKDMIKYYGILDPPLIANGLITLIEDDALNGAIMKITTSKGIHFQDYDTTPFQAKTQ
SMILES,Potency,"activity, negative = inhibition"
Cc1ccc(-n2c(C)cc(-c3nnc4n3CCCCC4)c2C)cc1,34.1 nM (active),–
Cc1cccc(-n2cnc3cc(C(=O)N4CCC(C#N)CC4)ccc32)c1,19200 nM (active),–
Cc1cc(-c2nnc3n2CCCCC3)c(C)n1-c1ccc(Cl)c(Cl)c1,21.5 nM (active),–
O=[N+]([O-])c1cccc(CSc2nc3ncc(Br)cc3[nH]2)c1,68.1 nM (active),–
O=[N+]([O-])c1ccccc1CSc1nc2ncc(Br)cc2[nH]1,96.1 nM (active),–
Clc1ccccc1CSc1nc2ncc(Br)cc2[nH]1,54.1 nM (active),–
CCOC(=O)c1ccc(-n2cnc3cc(C(=O)N4CCCCC4)ccc32)cc1,13.6 nM (active),–
O=C(c1ccc2c(c1)ncn2-c1cccc(Cl)c1)N1CCCCC1,12.1 nM (active),–
N#Cc1ccccc1CCc1nc2ncc(Br)cc2[nH]1,19200 nM (active),–
Cc1cccc(-n2cnc3cc(C(=O)N4CCC(N5CCOCC5)CC4)ccc32)c1,–,-5.4%
Cc1cccc(-n2cnc3cc(C(=O)N4CCCCC4)ccc32)c1,34.1 nM (active) and 19.2 nM (active),–
COc1ccc(CSc2nc3ncc(Br)cc3[nH]2)cc1F,85.7 nM (active),–
COc1cccc(-n2cnc3cc(C(=O)N4CCCCC4)ccc32)c1,19.2 nM (active),–
Cc1cc(-c2nnc3n2CCCC3)c(C)n1-c1ccccc1,192 nM (active),–
CCOC(=O)c1ccc(-n2c(C)cc(-c3nnc4n3CCCCC4)c2C)cc1,38.3 nM (active),–
Cc1cccc(-n2cnc3cc(C(=O)N4CCCCCC4)ccc32)c1,27.1 nM (active),–
Cc1cccc(-n2cnc3cc(C(=O)N4CCCC(C(F)(F)F)C4)ccc32)c1 (stereo not given),68.1 nM (active),–
CC(C)(C)c1cccc(-n2cnc3cc(C(=O)N4CCCCC4)ccc32)c1,171 nM (active),–
O=C(c1ccc2c(c1)ncn2-c1cccc(C(F)(F)F)c1)N1CCCCC1,48.2 nM (active),–
Cc1cccc(-n2cnc3cc(C(=O)N4CCN(C)CC4)ccc32)c1,2710 nM (active),–

SMILES,Potency,"activity, negative = inhibition"
Cc1ccc(-n2cnc3cc(C(=O)N4CCCCC4)ccc32)cc1,19.2 nM (active),–
c1ccc(-n2cc(-c3nnc4n3CCCCC4)c3ccccc32)cc1,681 nM (active),–
Cc1cc(-c2nnc3n2CCCCCC3)c(C)n1-c1ccccc1,242 nM (active),–
Cc1cc(-c2nnc3n2CCCCCCC3)c(C)n1-c1ccccc1,383 nM (active),–
Cc1cccc(-n2cnc3cc(C(=O)NC4CCCCC4)ccc32)c1,3040 nM (active),–
Cc1cc(-c2nnc3n2CCCCC3)c(C)n1-c1ccccn1,1080 nM (active),–
Cc1cc(-c2nnc3n2CCCCC3)c(C)n1-c1ccc(C(F)(F)F)cc1,68.1 nM (active),–
Cc1cc(-c2nnc3n2CCCCC3)c(C)n1-c1ccc(Br)cc1,48.2 nM (active),–
CC(C)c1cccc(-n2cnc3cc(C(=O)N4CCCCC4)ccc32)c1,68.1 nM (active),–
Cc1cccc(-n2cnc3cc(C(=O)N4CCCC(C(C)C)C4)ccc32)c1 (stereo not given),48.2 nM (active),–
Cc1cc(-c2nnc3n2CCCCC3)c(C)n1-c1ccc(C#N)cc1,96.1 nM (active),–
N#Cc1cccc(CSc2nc3ncc(Br)cc3[nH]2)c1,136 nM (active),–
O=C(c1ccc2c(c1)ncn2-c1ccc(C(F)(F)F)cc1)N1CCCCC1,85.7 nM (active),–
CC(C)(C)c1ccc(-n2cnc3cc(C(=O)N4CCCCC4)ccc32)cc1,54.1 nM (active),–
Cc1cc(-c2nnc3n2CCCCC3)c(C)n1-c1cccc(C(F)(F)F)c1,48.2 nM (active),–
Fc1cccc(CSc2nc3ncc(Br)cc3[nH]2)c1,341 nM (active),–
O=C(c1ccc2c(c1)ncn2-c1ccccc1)N1CCCCC1,21.5 nM (active),–
Cc1cccc(-n2cnc3cc(C(=O)N4CCC(Br)CC4)ccc32)c1,76.4 nM (active),–
O=C(c1ccc2c(c1)ncn2-c1ccc(Cl)cc1)N1CCCCC1,21.5 nM (active),–
Brc1cnc2nc(SCc3ccccc3)[nH]c2c1,8570 nM (active),–
